Assay results published in the supplement of paper PMC11732987, “Enantioselective OTUD7B fragment discovery through chemoproteomics screening and high-throughput optimisation” (Communications Chemistry, 2025).

Experiments:
Experiment in all cases: log2 ratio of Biotin-Ahx-Ub-VS probe labelling (fragment/DMSO); higher = less target engagement (more negative = stronger competition), active = hit call of the paper (q ≤ 0.05, log2 ratio ≤ -1)
Settings in all cases: compound concentration: 200 uM; treatment time: 3 h
USP19 = molecular target: T1, USP19 (UniProt O94966)
T1 sequence (whole entry): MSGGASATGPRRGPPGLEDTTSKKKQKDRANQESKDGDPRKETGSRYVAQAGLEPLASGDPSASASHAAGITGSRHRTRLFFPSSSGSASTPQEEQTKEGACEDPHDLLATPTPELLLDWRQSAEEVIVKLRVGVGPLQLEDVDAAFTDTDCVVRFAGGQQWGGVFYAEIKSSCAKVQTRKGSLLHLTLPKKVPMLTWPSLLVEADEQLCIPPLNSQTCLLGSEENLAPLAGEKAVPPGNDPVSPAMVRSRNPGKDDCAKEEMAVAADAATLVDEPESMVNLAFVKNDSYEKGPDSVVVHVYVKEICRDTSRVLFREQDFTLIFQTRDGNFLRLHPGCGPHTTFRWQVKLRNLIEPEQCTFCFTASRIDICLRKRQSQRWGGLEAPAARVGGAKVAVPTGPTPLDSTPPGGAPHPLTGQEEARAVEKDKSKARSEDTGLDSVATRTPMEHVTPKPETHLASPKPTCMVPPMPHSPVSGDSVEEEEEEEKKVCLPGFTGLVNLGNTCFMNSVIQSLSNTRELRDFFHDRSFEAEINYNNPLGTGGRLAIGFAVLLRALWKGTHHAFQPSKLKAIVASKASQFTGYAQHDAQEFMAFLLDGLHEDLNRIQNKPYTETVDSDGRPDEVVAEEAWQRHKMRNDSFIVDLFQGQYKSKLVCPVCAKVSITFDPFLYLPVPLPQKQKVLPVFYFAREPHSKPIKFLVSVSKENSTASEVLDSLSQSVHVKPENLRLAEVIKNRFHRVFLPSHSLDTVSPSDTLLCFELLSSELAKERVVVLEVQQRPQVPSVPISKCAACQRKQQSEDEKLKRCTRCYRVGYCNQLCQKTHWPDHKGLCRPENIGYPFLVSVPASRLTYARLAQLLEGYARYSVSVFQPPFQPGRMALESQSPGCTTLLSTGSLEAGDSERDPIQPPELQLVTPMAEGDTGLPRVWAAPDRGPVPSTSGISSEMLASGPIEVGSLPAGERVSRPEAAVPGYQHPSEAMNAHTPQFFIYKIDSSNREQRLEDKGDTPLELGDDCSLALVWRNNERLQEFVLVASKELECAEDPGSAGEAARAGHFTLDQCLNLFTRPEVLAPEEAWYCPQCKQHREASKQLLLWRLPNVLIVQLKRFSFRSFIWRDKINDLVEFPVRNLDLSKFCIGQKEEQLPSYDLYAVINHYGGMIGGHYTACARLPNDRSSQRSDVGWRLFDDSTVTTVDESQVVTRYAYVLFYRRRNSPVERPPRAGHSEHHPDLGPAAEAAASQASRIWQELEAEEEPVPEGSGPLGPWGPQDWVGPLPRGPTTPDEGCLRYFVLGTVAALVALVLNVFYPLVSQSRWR
How it was run: (§1)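 Global-median-normalised Spectronaut label-free quantities were compared by unpaired t-test, and values are average log2 ratios of fragment over vehicle. Only proteins with ≥2 unique peptides were used. HEK293T lysate (495 µg per sample) was treated in triplicate with fragment at 200 µM or vehicle for 3 h and then with Biotin-Ahx-Ub-VS at 0.5 µM final for 1 h. Labelled DUBs were then NeutrAvidin-enriched, digested with LysC and trypsin, and run by diaPASEF LC-MS/MS.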

USP24 = USP24 (UniProt Q9UPU5)
USP24, sequence (Q9UPU5 whole entry): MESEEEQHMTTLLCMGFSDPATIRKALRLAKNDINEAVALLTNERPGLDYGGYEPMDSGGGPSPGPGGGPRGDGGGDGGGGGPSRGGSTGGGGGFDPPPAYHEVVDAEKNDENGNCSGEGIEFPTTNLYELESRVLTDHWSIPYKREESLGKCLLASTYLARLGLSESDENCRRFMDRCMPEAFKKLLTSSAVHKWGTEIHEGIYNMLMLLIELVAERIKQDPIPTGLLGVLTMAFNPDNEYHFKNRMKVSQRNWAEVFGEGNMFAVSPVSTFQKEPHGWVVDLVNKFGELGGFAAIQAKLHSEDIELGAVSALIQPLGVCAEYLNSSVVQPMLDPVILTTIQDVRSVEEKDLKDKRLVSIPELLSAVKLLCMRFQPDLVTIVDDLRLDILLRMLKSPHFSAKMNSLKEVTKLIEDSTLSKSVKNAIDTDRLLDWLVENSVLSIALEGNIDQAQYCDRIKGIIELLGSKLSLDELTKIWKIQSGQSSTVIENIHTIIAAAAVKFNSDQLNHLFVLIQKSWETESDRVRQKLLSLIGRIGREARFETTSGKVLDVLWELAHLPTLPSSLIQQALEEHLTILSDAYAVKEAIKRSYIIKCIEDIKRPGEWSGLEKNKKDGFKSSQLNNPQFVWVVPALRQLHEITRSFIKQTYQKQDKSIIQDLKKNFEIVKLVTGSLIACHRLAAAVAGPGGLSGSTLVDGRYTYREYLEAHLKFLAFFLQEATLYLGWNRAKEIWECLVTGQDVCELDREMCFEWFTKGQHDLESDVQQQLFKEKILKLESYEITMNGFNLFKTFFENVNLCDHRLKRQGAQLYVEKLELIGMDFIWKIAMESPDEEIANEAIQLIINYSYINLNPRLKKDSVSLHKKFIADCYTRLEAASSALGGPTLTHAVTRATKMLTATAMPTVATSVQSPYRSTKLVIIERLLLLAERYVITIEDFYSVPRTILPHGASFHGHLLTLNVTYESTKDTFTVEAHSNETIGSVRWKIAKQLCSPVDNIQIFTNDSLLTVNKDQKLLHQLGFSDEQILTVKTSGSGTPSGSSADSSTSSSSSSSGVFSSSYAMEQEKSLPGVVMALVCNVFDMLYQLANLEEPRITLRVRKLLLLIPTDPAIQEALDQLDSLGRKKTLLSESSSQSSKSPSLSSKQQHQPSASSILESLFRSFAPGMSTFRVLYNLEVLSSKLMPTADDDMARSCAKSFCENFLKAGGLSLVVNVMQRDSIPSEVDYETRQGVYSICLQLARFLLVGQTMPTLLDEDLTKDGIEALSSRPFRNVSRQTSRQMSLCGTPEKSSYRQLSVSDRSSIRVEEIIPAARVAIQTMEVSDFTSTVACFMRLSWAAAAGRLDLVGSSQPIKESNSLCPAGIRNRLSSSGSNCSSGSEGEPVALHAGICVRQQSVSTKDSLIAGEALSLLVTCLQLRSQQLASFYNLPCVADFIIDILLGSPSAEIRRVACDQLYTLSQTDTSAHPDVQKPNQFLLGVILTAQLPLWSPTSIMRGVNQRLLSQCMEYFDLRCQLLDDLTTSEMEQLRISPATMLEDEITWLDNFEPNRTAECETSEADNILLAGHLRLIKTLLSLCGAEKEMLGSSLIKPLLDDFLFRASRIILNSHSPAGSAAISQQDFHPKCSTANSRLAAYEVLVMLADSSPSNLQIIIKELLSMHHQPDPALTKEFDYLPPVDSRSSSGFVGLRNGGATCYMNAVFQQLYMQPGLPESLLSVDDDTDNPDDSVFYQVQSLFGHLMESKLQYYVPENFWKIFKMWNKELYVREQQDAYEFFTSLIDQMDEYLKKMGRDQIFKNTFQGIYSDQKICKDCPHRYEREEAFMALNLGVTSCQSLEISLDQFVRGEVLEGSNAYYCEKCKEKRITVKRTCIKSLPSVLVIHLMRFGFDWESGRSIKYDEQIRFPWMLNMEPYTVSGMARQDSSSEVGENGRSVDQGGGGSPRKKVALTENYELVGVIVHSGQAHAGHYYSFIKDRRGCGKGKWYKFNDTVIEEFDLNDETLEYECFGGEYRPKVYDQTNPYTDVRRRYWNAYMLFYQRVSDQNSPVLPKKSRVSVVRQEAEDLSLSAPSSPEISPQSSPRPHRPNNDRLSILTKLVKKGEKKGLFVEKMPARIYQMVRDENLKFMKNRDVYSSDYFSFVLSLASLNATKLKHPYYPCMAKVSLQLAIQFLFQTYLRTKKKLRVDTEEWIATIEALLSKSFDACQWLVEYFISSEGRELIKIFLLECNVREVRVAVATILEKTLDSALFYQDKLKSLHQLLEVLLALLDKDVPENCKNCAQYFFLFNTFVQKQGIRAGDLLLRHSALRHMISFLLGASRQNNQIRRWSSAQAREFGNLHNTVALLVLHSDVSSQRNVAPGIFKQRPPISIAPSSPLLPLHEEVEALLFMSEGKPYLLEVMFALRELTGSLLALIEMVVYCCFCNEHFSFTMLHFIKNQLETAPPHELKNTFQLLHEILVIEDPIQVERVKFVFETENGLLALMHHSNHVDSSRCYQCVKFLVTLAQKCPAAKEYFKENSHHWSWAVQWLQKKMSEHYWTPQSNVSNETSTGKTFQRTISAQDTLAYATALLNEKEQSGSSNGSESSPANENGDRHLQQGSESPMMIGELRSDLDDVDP
How it was run: as §1

USP25 = molecular target: T2, USP25 (UniProt Q9UHP3)
T2 sequence (whole entry): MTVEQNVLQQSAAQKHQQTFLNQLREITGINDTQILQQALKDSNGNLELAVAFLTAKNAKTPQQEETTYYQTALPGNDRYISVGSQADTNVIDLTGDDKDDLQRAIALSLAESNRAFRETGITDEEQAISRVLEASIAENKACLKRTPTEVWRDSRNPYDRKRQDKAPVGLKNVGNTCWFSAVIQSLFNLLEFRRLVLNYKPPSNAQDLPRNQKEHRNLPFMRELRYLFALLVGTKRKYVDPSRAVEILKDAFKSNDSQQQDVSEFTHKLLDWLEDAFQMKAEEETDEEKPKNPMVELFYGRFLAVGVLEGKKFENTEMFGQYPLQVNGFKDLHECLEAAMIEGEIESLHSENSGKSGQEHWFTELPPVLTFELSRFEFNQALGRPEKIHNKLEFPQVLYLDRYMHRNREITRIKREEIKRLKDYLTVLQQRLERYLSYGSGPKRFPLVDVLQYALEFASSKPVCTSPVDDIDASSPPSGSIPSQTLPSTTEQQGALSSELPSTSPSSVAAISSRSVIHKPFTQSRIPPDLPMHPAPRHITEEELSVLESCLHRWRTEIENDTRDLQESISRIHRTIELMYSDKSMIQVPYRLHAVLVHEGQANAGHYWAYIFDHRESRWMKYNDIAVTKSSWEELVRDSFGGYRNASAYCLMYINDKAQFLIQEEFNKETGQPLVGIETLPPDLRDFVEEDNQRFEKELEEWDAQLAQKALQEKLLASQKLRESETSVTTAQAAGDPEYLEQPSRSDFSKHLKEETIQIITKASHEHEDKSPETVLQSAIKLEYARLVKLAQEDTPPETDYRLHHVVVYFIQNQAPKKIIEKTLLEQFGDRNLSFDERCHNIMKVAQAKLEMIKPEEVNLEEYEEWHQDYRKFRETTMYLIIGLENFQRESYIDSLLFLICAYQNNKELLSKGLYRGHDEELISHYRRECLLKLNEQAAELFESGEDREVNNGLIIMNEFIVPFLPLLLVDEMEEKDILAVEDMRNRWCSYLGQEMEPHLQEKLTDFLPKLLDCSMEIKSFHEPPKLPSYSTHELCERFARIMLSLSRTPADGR
How it was run: as §1

USP28 = molecular target: T3, USP28 (UniProt Q96RU2)
T3 sequence (whole entry): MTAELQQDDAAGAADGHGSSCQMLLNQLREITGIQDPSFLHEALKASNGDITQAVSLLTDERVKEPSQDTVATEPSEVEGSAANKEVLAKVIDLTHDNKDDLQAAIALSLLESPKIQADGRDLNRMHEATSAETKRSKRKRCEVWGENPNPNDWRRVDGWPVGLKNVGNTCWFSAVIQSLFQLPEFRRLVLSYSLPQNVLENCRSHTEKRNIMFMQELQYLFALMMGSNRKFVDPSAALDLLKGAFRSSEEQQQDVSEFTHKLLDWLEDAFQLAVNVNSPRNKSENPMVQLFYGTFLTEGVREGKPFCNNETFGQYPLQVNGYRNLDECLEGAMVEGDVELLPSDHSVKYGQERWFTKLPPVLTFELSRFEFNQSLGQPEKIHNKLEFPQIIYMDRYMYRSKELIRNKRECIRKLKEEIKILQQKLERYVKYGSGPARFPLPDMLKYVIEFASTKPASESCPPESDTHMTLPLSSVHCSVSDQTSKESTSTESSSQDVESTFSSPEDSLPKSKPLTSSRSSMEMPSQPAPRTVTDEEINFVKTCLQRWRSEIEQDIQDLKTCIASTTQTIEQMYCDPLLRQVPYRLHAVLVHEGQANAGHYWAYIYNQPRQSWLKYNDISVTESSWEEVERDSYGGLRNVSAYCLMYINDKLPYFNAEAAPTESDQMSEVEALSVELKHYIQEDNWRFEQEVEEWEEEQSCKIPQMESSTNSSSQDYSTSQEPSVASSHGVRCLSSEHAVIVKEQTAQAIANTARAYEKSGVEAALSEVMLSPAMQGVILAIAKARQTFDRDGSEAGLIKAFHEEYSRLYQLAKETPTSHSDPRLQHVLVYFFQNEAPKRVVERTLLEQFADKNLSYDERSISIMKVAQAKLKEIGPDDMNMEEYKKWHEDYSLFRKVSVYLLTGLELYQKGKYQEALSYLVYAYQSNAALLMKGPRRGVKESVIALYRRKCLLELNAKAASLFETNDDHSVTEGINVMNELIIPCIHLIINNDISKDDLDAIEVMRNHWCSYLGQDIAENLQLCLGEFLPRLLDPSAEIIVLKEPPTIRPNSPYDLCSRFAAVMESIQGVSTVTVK
How it was run: as §1

Measured: log2 ratio of Biotin-Ahx-Ub-VS probe labelling

Cc1cc(Cl)ccc1NC(=O)CCl
inactive: USP19 -0.055 | USP24 -0.224 | USP25 -0.208 | USP28 -0.682
